Compound activity deposited in PubChem by National Center for Advancing Translational Sciences (NCATS).
Giardia killer = Small Molecules that selectively kill Giardia lamblia: qHTS | AID 540267, 2011 | activity change, % at 7.66 µM, hits read low | hit rate 0.15% among 340,000 | Giardia lamblia trophozoite viability; in the data active means activity change below about -80%; inconclusive means between about -30% and that limit;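 further: parasites exposed to compound for two days anaerobically before the ATP read; on the % scale 0 is the no-effect control and ±100 the full control effect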
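Trophozoite viability was measured as ATP-dependent luminescence, read 15-30 min after reagent addition. Before that, parasites at 100 cells/well were exposed to compounds for 48 h, anaerobically, at 37 deg C.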
IL2 activator = qHTS of IL-2 Activators; IL-2 activation reporter assay, cell-based qHTS; stimulated with anti-CD3/CD4/CD28 beads; in transgenic mouse T cells; activation, % (series mostly up to about 46 µM); hit rate 0.065% among 360,000; in the data active means activation above about 50%; inconclusive means mostly about 30% to 49%; further: 0% is about no effect
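EGFP and DsRed fluorescence is measured by plate cytometry in unstimulated transgenic mouse T cells exposed to compound for 60 minutes, then stimulated 18 hours at 37 degrees C with anti-CD3/anti-CD4 beads plus anti-CD28.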
BRCA1 expr up = qHTS Assay to Identify Small Molecule Activators of BRCA1 Expression. MCF7-BRCA1-FFLuc reporter, luminescence, 48 h; response scale: scaled: vehicle 0%, 10 µM genistein 100%. Potency, µM (highest dose often 46.1 µM), for inactives: top-dose activation, most hits filed as activators. hit rate 1.1% among 380,000; further: potency means the concentration at half of the fitted maximal effect; nearly all actives have a fitted effect of over 80% in size
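Quantitative HTS in MCF7 cells stably reporting BRCA1 expression via firefly luciferase. Compound treatment lasts 48 h at 37 °C in phenol-red free MEM. Activation is expressed relative to genistein at 10 microM and DMSO.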
RXFP1 antag = qHTS Assay for Antagonists of the Relaxin Receptor RXFP1; HEK293-RXFP1, relaxin-stimulated cAMP HTRF, 30 min; stronger effect = lower value; hit rate 0.59% among 350,000; Relaxin receptor 1 (Homo sapiens), Q9HBX9; activity change, negative = inhibition, % at 57.5 µM;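 active means activity change of -60% or lower, but not beyond a set lower limit; inconclusive means change between -60% and -40%, or beyond the set limit; inactive means change above -40%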; further: on the % scale 0 is the no-effect control and ±100 the full control effect
RXFP1 agonist = qHTS Assay for Agonists of the Relaxin Receptor RXFP1 | Relaxin receptor 1 (Homo sapiens), Q9HBX9 | HEK293T-RXFP1 cAMP TR-FRET, 30 min; response scale: percent of porcine relaxin response, buffer zero | Potency, µM (highest dose often 57.5 µM), for the others: at the highest dose activation, most hits filed as activators | hit rate 0.3% among 370,000 | AID 2676, 2010; further: potency means the concentration at half of the fitted maximal effect; on the % scale 0 is the no-effect control and ±100 the full control effect; nearly all actives have a fitted effect of over 60% in size
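Agonist response is measured as cAMP accumulation in an RXFP1-transfected HEK293T line under PDE4 inhibition. Values are scaled between buffer-only and 29 nM porcine relaxin, and EC50s come from standard Hill equation fits.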
NPSR antagonist = qHTS Assay for Antagonists of the Neuropeptide S Receptor: cAMP Signal Transduction; hit rate 1% among 220,000; CHO-NPSR cells, cAMP TR-FRET, antagonist mode; AID 1461, 2008; Potency, µM (doses to about 38.3 µM), for inactives: at the highest dose activity change, negative = inhibition, usual class: inhibitors; Q6W5P4; further: potency means the concentration at half of the fitted maximal effect; on the % scale 0 is the no-effect control and ±100 the full control effect; nearly all actives have a fitted effect of over 50% in size
Target sequence (Q6W5P4 whole entry, looked up): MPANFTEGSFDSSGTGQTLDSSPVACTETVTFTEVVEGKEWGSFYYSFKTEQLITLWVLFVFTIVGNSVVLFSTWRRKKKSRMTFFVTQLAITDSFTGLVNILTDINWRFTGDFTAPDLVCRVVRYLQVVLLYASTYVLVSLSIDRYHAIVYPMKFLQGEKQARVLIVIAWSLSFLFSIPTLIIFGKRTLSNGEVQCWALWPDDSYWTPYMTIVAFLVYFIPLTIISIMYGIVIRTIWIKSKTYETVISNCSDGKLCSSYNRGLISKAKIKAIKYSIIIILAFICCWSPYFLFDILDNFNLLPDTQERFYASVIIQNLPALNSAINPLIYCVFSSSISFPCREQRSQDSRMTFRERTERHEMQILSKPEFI
* marks the source's active call; other numbers are inactive results; [ ] = dose if it differs, or a comment. An excerpt weighted towards active compounds, which were near 1.9% of everything screened. Unless noted, the call rests on the fitted dose curve; in most records, active means well fitted curve in the direction sought with a large enough effect; inconclusive means small, poorly fitted or top-dose-only effect, or another doubt; inactive means no such curve, though single readings can be large; an effect the other way counts as inactive or inconclusive.

For c1ccc2oc(-c3[nH]ncc3CN3CCSCC3)cc2c1 the results were Giardia killer -8, IL2 activator -4, BRCA1 expr up 0%, RXFP1 antag 5, RXFP1 agonist 1% and NPSR antagonist 11%.
`O=C(NC(=O)c1ccccc1)Nc1ccccc1` gave Giardia killer -24, IL2 activator 3, BRCA1 expr up 19%, RXFP1 antag -7 and RXFP1 agonist 2%.
Screening O=C(NCC1CC1)NC(=O)c1ccccc1F returned IL2 activator 0 and BRCA1 expr up 13µM*.
For COc1ccc(CNC(=O)C2CCN(c3nccs3)CC2)cc1 the results were Giardia killer 0, IL2 activator 0, BRCA1 expr up -16%, RXFP1 antag -3, RXFP1 agonist 1% and NPSR antagonist -2%[46.1 µM].
Cc1ccc(CONC(=O)c2cccc(C)c2)cc1 was read as Giardia killer 13, IL2 activator 1, BRCA1 expr up 8.9µM*, RXFP1 antag 5 and RXFP1 agonist 0%.
Screening CCCCOc1ccc(Cn2c(=O)oc3ccc(C)cc32)cc1 returned BRCA1 expr up -6% and RXFP1 agonist -1%.
COc1ccc(/C=C/C(=O)c2c(O)cc(C)oc2=O)c(OC)c1 was read as Giardia killer -26, IL2 activator 172*, BRCA1 expr up inconclusive, RXFP1 antag 1, RXFP1 agonist 1% and NPSR antagonist -20%[46.1 µM].
`O=C(Nc1ccc2ncccc2c1)c1ccccc1Br` gave Giardia killer 10, IL2 activator 1, BRCA1 expr up 7.1µM*, RXFP1 antag 1 and RXFP1 agonist 1%.
Screening O=C(Cn1cc(C(F)(F)F)cc(Cl)c1=O)NCCc1ccc(Cl)cc1Cl returned Giardia killer -9, IL2 activator -3, BRCA1 expr up 0%, RXFP1 antag -1, RXFP1 agonist 2% and NPSR antagonist 8%.
Screening CC1CC=CC2C1C(=O)N(Cc1ccccc1)C2c1ccc(-c2ccoc2)cc1F (configuration not stated) returned Giardia killer -16.
Cc1cc(C(=O)CSc2ncccn2)c(C)n1Cc1ccco1 was read as Giardia killer -25, IL2 activator -1, BRCA1 expr up inconclusive, RXFP1 antag -2, RXFP1 agonist -2% and NPSR antagonist -8%.
`Cc1nc2ccc3nc(NC(=O)c4ccc(S(=O)(=O)N5CCOCC5)cc4)sc3c2s1` gave Giardia killer -7, IL2 activator 7, BRCA1 expr up -5%, RXFP1 antag -18, RXFP1 agonist 3% and NPSR antagonist -13%[46.1 µM].
`CCOC(=O)c1sc(Nc2ccccc2Cl)nc1C` gave Giardia killer -14, IL2 activator -1, BRCA1 expr up 8.9µM*, RXFP1 antag 3, RXFP1 agonist 3% and NPSR antagonist -20%.
Screening Cc1cnc2ccc(I)cc2c1/C=C/c1ccc(N(C)C)cc1 returned BRCA1 expr up -53%.
`CN(C)c1ccc(/C=C2\c3ccccc3-c3ccc(N(C)C)cc32)cc1` gave BRCA1 expr up -8%.
`O=C1C[C@H](c2ccccc2Cl)N1S(=O)(=O)c1ccccc1[N+](=O)[O-]` gave Giardia killer -18.
Screening Cc1cc(Oc2ccccc2)nc(C#N)n1 returned BRCA1 expr up 19%.
O=C(NCc1ccco1)c1cc(-c2ccc(F)cc2)on1 was read as Giardia killer -4, IL2 activator -2, BRCA1 expr up 8.9µM*, RXFP1 antag -4, RXFP1 agonist 3% and NPSR antagonist -20%[46.1 µM].
`CCN(CC)CCOC(=O)c1ccc(N/C=C(/C#N)c2nc(-c3ccc(OC)cc3)cs2)cc1` gave Giardia killer -8, IL2 activator 1, BRCA1 expr up -2%, RXFP1 antag 14, RXFP1 agonist 0% and NPSR antagonist 10%.
For COc1cc2c(NC3CCN(C(C)C)CC3)nc(N3CCCN(C)CC3)nc2cc1OCCCN(C)C the results were BRCA1 expr up -11%.
Screening CSc1ccc2c(c1)N(CCC1CCCCN1C)c1ccccc1S2 (configuration not stated) returned Giardia killer 4, IL2 activator -1, BRCA1 expr up -3%, RXFP1 antag -23, RXFP1 agonist 1% and NPSR antagonist 13µM*.
`O=C(COC(=O)c1ccccc1C(=O)c1ccc(Cl)c([N+](=O)[O-])c1)NC1CCCCCC1` gave Giardia killer -3, IL2 activator -3, BRCA1 expr up -93%, RXFP1 antag -37, RXFP1 agonist 1% and NPSR antagonist 10µM*.
`O=C(O)c1ccc(N/N=C/c2cccc3nccnc23)cc1` gave Giardia killer -3, IL2 activator 1, BRCA1 expr up 13µM*, RXFP1 antag -21, RXFP1 agonist 6% and NPSR antagonist -24%.
Screening O=C(Nc1nc(-c2ccc3c(c2)OCO3)cs1)C1CC1 returned Giardia killer 8, IL2 activator -3, BRCA1 expr up 4.5µM*, RXFP1 agonist 1% and NPSR antagonist -9%[46.1 µM].
For Fc1ccc(C(c2ccc(F)cc2)N2CCN(C/C=C/c3ccccc3)CC2)cc1 the results were Giardia killer -7, IL2 activator 0, BRCA1 expr up -24%, RXFP1 antag -64*, RXFP1 agonist 3% and NPSR antagonist inconclusive.
Screening CNc1ncc(C(=O)c2ccc(F)cc2)s1 returned Giardia killer -15, IL2 activator 0, BRCA1 expr up inconclusive, RXFP1 antag -3, RXFP1 agonist 6% and NPSR antagonist -8%.
Screening CCCC1CCc2c(sc(NC(=O)c3cccs3)c2C(N)=O)C1 (configuration not stated) returned Giardia killer -3, IL2 activator 1, BRCA1 expr up 11µM*, RXFP1 antag -3, RXFP1 agonist 3% and NPSR antagonist inconclusive.
Cc1cc(C)c2nc(N3CCCC(C(=O)NCCN4CCOCC4)C3)sc2c1 (configuration not stated) was read as Giardia killer -6, IL2 activator -3, BRCA1 expr up 2.8µM*, RXFP1 antag -15, RXFP1 agonist 0% and NPSR antagonist -1%[46.1 µM].
Screening CC(=O)Nc1cnc(-c2ccc3c(c2)OCO3)cn1 returned IL2 activator 1 and BRCA1 expr up 2.8µM*.
O=C(Cn1cc(C(F)(F)F)cc(Cl)c1=O)NCc1ccc(F)cc1 was read as Giardia killer 7, IL2 activator 5, BRCA1 expr up 11µM*, RXFP1 antag 17 and RXFP1 agonist -2%.
